Results on nine molecules are retold here after PubChem BioAssay (Tox21).

Where “and” joins values, the source holds several entries; their conditions need not be identical. Equal values may be shown once. Inconclusive results are not listed. The source holds several records for some structures; these can differ, active in one and inactive in another. Calls of active or inactive are those of the source. Unless noted, the call rests on the fitted dose curve; in most records, active means well fitted curve in the direction sought with a large enough effect in the repeat runs; inconclusive means weak or mixed curves; inactive means no such curve, though single readings can be large; an effect the other way counts as inactive or inconclusive.

Experiment [1] is described as follows: qHTS assay to identify small molecule agonists of the TGF-beta/Smad signaling pathway - cell viability counter screen (AID 1346829). Further: top concentration of the series differs between compounds; nearly all actives have a fitted effect of over 45% in size. A digest of the protocol: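 After overnight seating at 37 C and 5% CO2, reporter cells got compounds for 5 hr and FRET substrate for 2 hr; cell viability then came from CellTiter-Glo luminescence.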
Background: Quantitative high-throughput screening tests each substance at several concentrations.

Experiment [2] can be described thus: qHTS assay to identify small molecule agonists of the TGF-beta/Smad signaling pathway (AID 1346859; active means well fitted activation curve with a large enough effect in the signal ratio in the repeat runs, not every such curve was filed as active; the % refers to the signal ratio; further: series mostly up to about 77 µM). In outline:
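Reporter line: HEK 293T with stably integrated SBE-controlled beta-lactamase. Compound exposure lasts 5 hr at 37 C and 5% CO2; substrate loading follows for 2 hr at room temperature, with emission read at 460 and 530 nm.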

Experiment [3] in a line: Caspase-3/7 induction in HepG2 cells by small molecules, qHTS assay (AID 1346978). Further: nearly all actives have a fitted effect of over 15% in size. Further: potency means the concentration at half of the fitted maximal effect. In outline: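 Wild-type HepG2 cells, 2,000/well, settled 5 hr at 37 C and 5% CO2, then compound-treated for 17 hr; caspase-3/7 activity read by luminescent Caspase-Glo 3/7 after 30 min at room temperature.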
The nature of experiment [4]: qHTS assay to identify small molecule antagonists of the TGF-beta/Smad signaling pathway - cell viability counter screen (AID 1346824). Further: nearly all actives have a fitted effect of over 50% in size. A digest of the protocol:
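SBE-bla HEK 293T cells, incubated overnight, then compound plus 0.25 ng/mL TGF-beta1 (stock added) for 5 hr at 37 C. Viability was read in the same wells by CellTiter-Glo luminescence after 30 min at room temperature.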

Experiment [5] deals with Thyrotropin-releasing hormone receptor (Homo sapiens) (UniProt P34981). Briefly: qHTS assay to identify small molecule antagonists of the thyrotropin-releasing hormone receptor (TRHR) signaling pathway (AID 1346877; active means well fitted inhibition curve with a large enough effect in the repeat runs, not every such curve was filed as active; further: series mostly up to about 51 µM). In outline: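 Screening used HEK293 cells engineered with TRHR, with a brief 5 min room-temperature compound exposure preceding addition of TRH to 1 nM. The read-out was kinetic calcium-dye fluorescence, concentration-response from 15 doses in triplicate.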
Thyrotropin-releasing hormone receptor (Homo sapiens), sequence (P34981 whole entry, looked up): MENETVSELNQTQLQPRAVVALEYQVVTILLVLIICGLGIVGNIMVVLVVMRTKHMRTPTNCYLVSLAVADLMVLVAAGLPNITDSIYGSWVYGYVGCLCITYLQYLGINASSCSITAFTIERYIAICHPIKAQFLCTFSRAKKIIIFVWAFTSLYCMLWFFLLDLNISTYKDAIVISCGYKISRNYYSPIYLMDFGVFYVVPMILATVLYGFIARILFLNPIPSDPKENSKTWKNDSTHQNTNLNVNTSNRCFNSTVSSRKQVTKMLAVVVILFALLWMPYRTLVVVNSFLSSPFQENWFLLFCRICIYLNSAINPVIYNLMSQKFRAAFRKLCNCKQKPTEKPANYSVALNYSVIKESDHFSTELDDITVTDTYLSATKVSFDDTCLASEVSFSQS

Experiment [6] has the same target. Briefly: qHTS assay to identify small molecule agonists of the thyrotropin-releasing hormone receptor (TRHR) signaling pathway (AID 1346891; calls by dose curve;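 further: HEK293 cells expressing TRHR with calcium dye readout; series mostly up to about 58 µM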). A digest of the protocol:
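Cells: TRHR-Hek293, seeded and incubated 18 h. Dye loading: 2 h at 37 °C. Compound added from DMSO stock by pin tool. Read-out: kinetic calcium fluorescence over 3 min.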

A short description of experiment [7]: Human pregnane X receptor (PXR) small molecule agonists, qHTS cell viability counter screen (AID 1346977). Further: nearly all actives have a fitted effect of over 50% in size. Further: potency means the concentration at half of the fitted maximal effect. A digest of the protocol:
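Cytotoxicity counter screen run in the same wells as the PXR luciferase assay, using PXR-Luc HepG2 cells in charcoal-stripped serum medium. Viability: CellTiter-Fluor fluorescence after 24hr compound treatment.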

Experiment [8] is described as follows: qHTS assay to identify small molecule agonists of the progesterone receptor (PR) signaling pathway - cell viability counter screen (AID 1346799; calls by dose curve; further: nearly all actives have a fitted effect of over 45% in size; further: potency means the concentration at half of the fitted maximal effect). In outline: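 Cells (PR-UAS-bla HEK293T) are plated at 3,000/well in 2% charcoal-stripped FBS medium, rested 6 hr, dosed and incubated 16 hr at 37C. CellTiter-Glo is then added and luminescence measured after 30 min at room temperature.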

Take `C=C[C@](C)(O)CC[C@@H]1[C@@]2(C)CCCC(C)(C)[C@@H]2CC[C@@]1(C)O`: the Potency entry in experiment [1] and in experiment [2] was “inactive” each time. Also, in experiment [3], the Potency is 68.6 µM (active).
Turning to `O=C(c1ccccc1)c1cc(Cl)ccc1O`, the Potency result in experiment [4], in experiment [1], in experiment [2], in experiment [5], in experiment [6] and in experiment [7] was “inactive” throughout. The Potency entry in experiment [3] is “inactive”.
In the case of `CN(C)c1ccc(N=NS(=O)(=O)O)cc1`, the Potency entry in experiment [4], in experiment [2], in experiment [6] and in experiment [3] was “inactive” each time. For the same molecule, the Potency in experiment [7] was 20.4 µM (active).
Regarding `CN(C)CCCN1c2ccccc2CCc2ccccc21`, the Potency in experiment [8] was 21.7 µM (active) and inactive; in experiment [7], 30.6 µM (active) and 23.7 µM (active). Moreover, the Potency result in experiment [1], in experiment [5], in experiment [6] and in experiment [3] was “inactive” throughout.
As for `CC(C)OC(=O)c1cc(C(=O)OC(C)C)cc([N+](=O)[O-])c1`, the Potency entry in experiment [1], in experiment [2], in experiment [5], in experiment [6] and in experiment [3] was “inactive” each time.
Consider `CCCCCCCCCCCCCOP(=O)(O)O`, for which the Potency entry in experiment [8], in experiment [4], in experiment [1], in experiment [2], in experiment [5] and in experiment [6] was “inactive” throughout. For the same molecule, the Potency result in experiment [7] and in experiment [3] was “inactive” in each case.
For `CCCCCCCC/C=C\CCCCCCCC(=O)NCc1ccc(O)c(OC)c1`, the Potency result in experiment [4], in experiment [1], in experiment [2], in experiment [7] and in experiment [3] was “inactive” each time.
For `CC1=C(/C=C/C(C)=C/C=C/C(C)=C/C(=O)Nc2ccc(O)cc2)C(C)(C)CCC1`, the Potency result in experiment [4], in experiment [1], in experiment [2] and in experiment [6] was “inactive” throughout. Also, in experiment [3], the Potency was 70.3 µM (active) and 29.8 µM (active).
With `CN(C)CCOC(c1ccccc1)c1ccccc1` (tested in a mixture with another compound), the Potency entry in experiment [4], in experiment [1], in experiment [2], in experiment [5], in experiment [6] and in experiment [3] was “inactive” throughout.
